Assay results reported in PubChem BioAssay.
The source made the active and inactive calls.

Experiment: PSAC antagonists in infected red cells, primary screen, cell-based, P. falciparum Indochina, OD700, 2 h (AID 1155);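 further: lysis reports solute entry through the parasite surface anion channel PSAC; channel blockers reduce lysis of infected cells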
Details: P. falciparum Indochina infected erythrocytes, osmotic lysis OD700; higher = more signal, called active from +8 up or from −8 down

z-score, inactive:
C=CC[C@@H]1C=C[C@H](ON=C(C)CCC(=O)OC[C@H]2O[C@H](c3ccccc3)C=C[C@@H]2Oc2ccc(OC)cc2)[C@@H](CO)O1 1.25
CCOC(=O)[C@H](CC(C)C)NC(=O)CCC1CC(OC(=O)NCc2cccc3ccccc23)CC2(CCCC(COC(=O)NCCCN3CCCC3=O)O2)O1 (stereo not given in full) 0.936
CCCCC#C[C@@H]1C=C[C@H](Oc2ccc(C(=O)OC)cc2)[C@@H](COC(=O)OCC)O1 1.38
COC(=O)[C@@H]1CC[C@H](C)[C@@H](c2ccc(C)cc2)N1C(=O)c1ccc(C=NO[C@@H]2O[C@H](COC(C)=O)[C@@H](OC(C)=O)[C@H](OC(C)=O)[C@H]2OC(C)=O)cc1 -0.647
C=CC[C@@H]1C=C[C@H](ON=C[C@@H](C)[C@H](OCc2ccccc2)C(C)C)[C@@H](CO)O1 0.0178
COC(=O)CC=C[C@@H](C)[C@@H](C=NOCC[C@@H]1C=C[C@H](OC(C)=O)[C@@H](COC(C)=O)O1)OC 0.239
CC(CCN1CCCCc2nc(C)c(C)cc21)=NO[C@H](C)c1cn([C@H](CO)Cc2ccccc2)nn1 1.16
CC[C@@H](c1ccccc1)n1c(=O)n2n(c1=O)[C@H]1[C@H](O)[C@@H]3O[C@@H]3C(=NOC[C@@H](O)COCc3ccco3)[C@H]1CC2 -0.339
C#CCCCON=C1[C@H]2CCn3c(=O)n(-c4ccccc4)c(=O)n3[C@H]2[C@H](O)[C@@H]2O[C@H]12 -1.22
CC(C)=CCCC(C)=CCON=C1C[C@@H](O)[C@@H](O)[C@@H]2[C@@H]3C(=O)N(Cc4ccccc4)C(=O)[C@@H]3CC[C@@H]12 0.239
